Screens from PubChem BioAssay.
An excerpt weighted towards active compounds, which were near 5.7% of everything screened.
hcDAF12 agonist: H. contortus DAF-12 nuclear receptor activators, primary screen, cell-based, luminescence, HEK293, lit1-tk-luc reporter. 370,000 compounds, 1.4% hits. activation, % at 6.8 µM. AID 652067, 2013. HEK293 hcDAF-12 lit1-tk-luc reporter; 0% DMSO, 100% Δ7-dafachronic acid;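 active = activation above the mean of all tested compounds plus 3 SD, cut at about 5.5% in these data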
AHR act: AHR activators, primary screen, cell-based, luminescence, luciferase reporter, human; Aryl hydrocarbon receptor (Homo sapiens), P35869; AHR-responsive luciferase reporter cells; activation, % at 5 µM; 320,000 compounds, 2.5% hits; AID 2796, 2010; in the data active = activation above about 47%
DAX1 inh-1: DAX1 (NR0B1) inhibitors on StAR promoter, primary screen, cell-based, luminescence, SF-1 (NR5A1), full-length DAX-1; HEK293T StAR-luciferase reporter, SF-1/DAX-1 repression relief; inhibition, % at 6.8 µM; 370,000 compounds, 1.1% hits; AID 652010, 2013;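 active = inhibition above the mean over all tested compounds plus 3 SD, cut at about 3.6% in these data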;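 note: higher inhibition means more luminescence from relief of DAX-1 repression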
hgDAF12 agonist: H. glycines DAF-12 receptor agonists, primary screen, cell-based, luminescence, HEK293, GAL4 fusion, UAS-luciferase. Nuclear hormone receptor DAF-12 (Heterodera glycines), GAL4 fusion. HEK293 GAL4-hgDAF12 UAS-luciferase reporter, agonist luminescence; normalized to butyrate control. AID 687014, 2013. activation, % at 6.8 µM. 370,000 compounds, 1.8% hits;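 active = activation above a cutoff set at the mean of all screened compounds plus 3 SD, cut at about 10% in these data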
ssDAF-12 act: S. stercoralis DAF-12 nuclear receptor activators, primary screen, cell-based, luminescence, HEK293, GRIP1 co-expression, lit1-tk-luc; 370,000 compounds, 1% hits; activation, % at 6.8 µM; HEK293 ssDAF-12/GRIP1 lit1-tk-luc reporter; % of 3 µM dafachronic acid response; Nuclear hormone receptor DAF-12 (Strongyloides stercoralis);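 active = activation above the mean over all tested compounds plus 3 SD, cut at about 0.9% in these data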
DAX1 inh-2: DAX1 (NR0B1) inhibitors, primary screen, cell-based, HEK293, Gal4-DAX1, luciferase luminescence; inhibition, % at 6.75 µM; HEK293 Gal4-DAX1 luciferase reporter; Nuclear receptor subfamily 0 group B member 1 (Homo sapiens), P51843; 340,000 compounds, 0.99% hits;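 active = inhibition above the mean over all tested compounds plus 3 SD, cut at about 4.2% in these data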;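 note: inhibition shows as a rise in luminescence from relieved DAX1 repression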
Target sequence (P51843 207-470 limits assumed): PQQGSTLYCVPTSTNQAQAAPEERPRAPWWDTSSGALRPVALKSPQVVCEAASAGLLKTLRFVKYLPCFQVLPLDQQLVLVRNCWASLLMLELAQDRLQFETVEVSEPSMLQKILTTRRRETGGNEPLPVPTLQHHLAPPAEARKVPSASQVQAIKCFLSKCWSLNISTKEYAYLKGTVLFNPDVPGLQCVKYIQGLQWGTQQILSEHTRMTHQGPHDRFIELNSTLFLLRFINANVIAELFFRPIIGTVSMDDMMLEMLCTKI
A number is an active result; 0 = inactive; - = not tested or not shown.

SMILES	hcDAF12 agonist	AHR act	DAX1 inh-1	hgDAF12 agonist	ssDAF-12 act	DAX1 inh-2
CCC(=Nc1ccc(OC)cc1OC)c1c(O)n(C)c(=O)n(C)c1=O	0	0	0	0	0	0
CCCCc1nc2ccccc2c(=O)n1-c1ccccc1O	0	73	0	0	0	0
COC(=O)C1=C(c2ccc(F)cc2F)C[C@@H]2CC[C@H]1N2C(=O)NC1Cc2ccccc2C1	0	0	0	0	0	0
CCC(=NCc1ccc2c(c1)OCO2)c1c(O)n(C)c(=O)n(C)c1=O	0	0	0	0	0	0
O=C(CN1C(=O)COc2ccccc21)N1CCC2(CC1)OCCO2	0	0	0	0	0	0
C[C@]12CCC3C(CC[C@H]4C[C@H](O)CC[C@]34C)C1[C@@H](O)[C@@H](O)[C@@H]2O (stereo not given in full)	0	0	0	0	0	0
CCC(=Nc1cccc(C(F)(F)F)c1)c1c(O)n(C)c(=O)n(C)c1=O	0	0	0	0	0	4.5
CC(C)C(=O)Nc1ccc(S(=O)(=O)N2CC3CC(C2)c2cccc(=O)n2C3)cc1 (stereo not given)	0	0	0	0	0	0
O=c1[nH]c(=O)n(-c2cccc(F)c2)c(O)c1/C=C1\C=Nc2ccccc21	5.7	0	0	0	0	0
CC1CCCN(CC(=O)c2ccc(Cl)c(Cl)c2)C1 (stereo not given)	0	0	0	0	0	0
CC/C(=N\NC(=O)c1ccccc1Cl)c1c(O)n(C2CCCCC2)c(=O)[nH]c1=O	0	0	0	0	0	0
COc1ccc2c3c([nH]c2c1)C(C)=NCC3	0	50	0	0	0	0
COc1cc(C=C2C(=O)NC(=O)NC2=O)ccc1OCc1ccc([N+](=O)[O-])cc1	0	-	0	13	0	0
Oc1c(Cl)c(Cl)c(Cl)c(Cl)c1Cl	0	79	0	0	0	0
CSC(=Nc1ccccc1)c1c(O)n(C)c(=O)n(C)c1=O	5.7	0	0	0	0	0
COC(=O)C1=C(c2ccc(-c3ccccc3)c(F)c2)C[C@@H]2CC[C@H]1N2C(=O)NCCOc1ccc(OC)cc1	0	0	0	0	0	0
NC(N)=Nc1ccc2[nH]c3c(c2c1)C[C@@]1(O)[C@H]2Cc4ccc(O)c5c4[C@@]1(CCN2CC1CC1)[C@H]3O5	-	0	-	-	-	0
O=C(O)[C@H]1NC[C@H]2C[C@H]21	0	0	0	0	0	4.8
CC(=NCc1ccc2c(c1)OCO2)c1c(O)n(C)c(=O)n(C)c1=O	0	58	0	0	0	0
CC(=NNC(=S)N1CC2CCC(CC2)C1)c1nccs1	0	-	0	12	0	0
CCCc1nc2ccccc2c(=O)n1-c1ccccc1OC	0	0	0	0	0	0
C/C(=N\NC(=S)Nc1ccccc1)c1c(O)n(C)c(=O)n(C)c1=O	0	0	0	11	0	0
CC(=NCCc1ccccc1)c1c(O)n(C)c(=O)n(C)c1=O	0	0	0	0	0	0
CN(C)c1ccc([N+](=O)[O-])c([N+](=O)[O-])c1	0	-	0	0	0	4.4
CC12CC[C@H]3[C@@H](CCC4(O)C[C@H](O)CCC34/C=N/NC(=O)c3ccccc3F)C1(O)CCC2C1=CC(=O)OC1 (stereo not given in full)	0	0	0	0	0	0
SMILES	hcDAF12 agonist	AHR act	DAX1 inh-1	hgDAF12 agonist	ssDAF-12 act	DAX1 inh-2
O=c1[nH]c(=S)n(Cc2ccc(F)cc2)c(O)c1C=NCC1CCCO1 (stereo not given)	0	0	0	0	0	6.2
CN(C)C(=O)Oc1ccnc2cc(Cl)ccc12	0	0	0	0	0	5.5
CCC1CN1P1(=O)OCC(C)([N+](=O)[O-])CO1 (stereo not given)	0	-	0	0	0	0
COc1ccc(-c2cc(=O)c3c(OC)c(OC)c(OC)cc3o2)cc1	0	0	0	0	0	0
O=C(CCC(=O)N1CC2C[C@@H](C1)Cn1c2cccc1=O)NCCc1ccccc1F	0	0	0	0	0	0
O=C(CSc1ccccc1)N1CCC2(CC1)OCCO2	0	0	3.9	0	0	0
Cc1cc(C(=O)Nc2ccc3c(c2)OCCO3)nn1C(C)(C)C	0	0	0	0	0	5.7
